Bioassay records deposited in PubChem BioAssay by Johns Hopkins Ion Channel Center.
KCNQ2 pot – enhances the rat KCNQ2 potassium channel; O88943; CHO-K1 KCNQ2, FluxOR thallium flux fluorescence; stronger effect = higher value; B-score at 10 µM; actives 0.54% (n = 310,000); AID 2239;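 active means fluorescence ratio B-score at least 3 SD of library B-scores, with initial fluorescence B-score within 3 of them, cut at about 5.3 in these data; same plate scores as AID 2156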;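 further: B-score of peak minus minimum over baseline fluorescence ratio after K+ and Tl+ stimulus; positive B-score means potentiation of KCNQ2 with more thallium influx and brighter signal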
Target sequence (O88943 whole entry, looked up): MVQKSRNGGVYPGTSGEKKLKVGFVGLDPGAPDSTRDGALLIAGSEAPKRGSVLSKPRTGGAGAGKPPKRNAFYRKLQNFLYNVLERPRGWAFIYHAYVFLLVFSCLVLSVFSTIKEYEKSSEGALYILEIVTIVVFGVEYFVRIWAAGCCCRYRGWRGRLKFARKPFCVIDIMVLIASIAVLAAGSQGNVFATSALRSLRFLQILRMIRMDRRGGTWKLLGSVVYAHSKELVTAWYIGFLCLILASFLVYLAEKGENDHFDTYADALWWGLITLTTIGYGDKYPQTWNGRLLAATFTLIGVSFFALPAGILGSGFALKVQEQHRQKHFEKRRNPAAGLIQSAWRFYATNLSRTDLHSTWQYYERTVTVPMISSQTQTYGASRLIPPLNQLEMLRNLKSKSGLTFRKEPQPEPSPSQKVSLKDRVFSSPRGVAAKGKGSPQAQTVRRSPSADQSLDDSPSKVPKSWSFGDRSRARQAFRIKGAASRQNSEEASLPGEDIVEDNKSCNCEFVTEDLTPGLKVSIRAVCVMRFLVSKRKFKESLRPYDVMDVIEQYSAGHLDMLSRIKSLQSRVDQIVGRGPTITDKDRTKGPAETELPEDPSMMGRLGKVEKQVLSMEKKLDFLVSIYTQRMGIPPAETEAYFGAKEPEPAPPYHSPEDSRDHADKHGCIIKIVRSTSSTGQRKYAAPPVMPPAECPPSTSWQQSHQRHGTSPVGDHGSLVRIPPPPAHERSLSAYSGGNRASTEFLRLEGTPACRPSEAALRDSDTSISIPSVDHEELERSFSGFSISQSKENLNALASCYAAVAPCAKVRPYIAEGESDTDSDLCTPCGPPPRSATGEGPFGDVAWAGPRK
KCNQ2 block – inhibitors of rat KCNQ2 potassium channel; O88943; B-score at 10 µM; CHO-K1 KCNQ2, FluxOR thallium flux, 20 min; stronger effect = lower value; actives 1.1% (n = 310,000); AID 2156;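 active means fluorescence ratio B-score at most minus 3 library SDs, with starting brightness B-score within 2 library SDs, cut at about -5.5 in these data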
Each line names hits and unclear results; the compound was inactive in the other large screens. An excerpt weighted towards active compounds, which were near 1.6% of everything screened.

O=C(CNc1ccccc1Cl)c1ccc(Br)cc1	none
COc1cc(C)c(C)cc1S(=O)(=O)N1CCN(Cc2ccccc2)CC1	none
CCN(CC)S(=O)(=O)c1ccc(NC(=O)c2ccccn2)cc1	none (no result: KCNQ2 pot)
Clc1ccc(OCCSc2ncccn2)c2ccccc12	KCNQ2 block -5.7
O=C(Nc1ccc(Cl)c(Cl)c1)Nc1ccccc1O	KCNQ2 pot 11
O=C(Nc1ccnn1C1CCN(Cc2ccc3nonc3c2)CC1)c1cccc(F)c1	none (no result: KCNQ2 pot)
COc1cc2[nH]c(=S)nc(NCc3cccnc3)c2cc1OC	none
CC12CCC(=O)N1C(C(=O)NCc1ccccc1Cl)CS2 (centres undefined)	KCNQ2 block -5.84
Cc1cccc(/C=C/c2onc(C)c2S(=O)(=O)N2CCC(C(=O)N3CCC(C)CC3)CC2)c1	none (no result: KCNQ2 pot)
O=C(NCc1ccc(F)cc1)C(c1ccccc1)c1ccccc1	none (no result: KCNQ2 pot)
CC(C)(C)C(=O)OCc1nc(-c2ccc(C(F)(F)F)cc2)cs1	KCNQ2 block -5.6
CS(=O)(=O)c1ccc2c(c1)sc1nc(=O)c(/C=C3/C=CC(=O)C(O)=C3)c(N)n12	none (no result: KCNQ2 pot)
CC(C)C1OC2c3cccc4cccc(c34)C2N1c1ccccc1 (centres undefined)	KCNQ2 block -5.73
O=C(NCC(c1ccco1)N1CCN(c2ccccc2F)CC1)OCc1ccccc1 (centres undefined)	none (no result: KCNQ2 pot)
CCc1cc(-c2[nH]ncc2-c2ccc([N+](=O)[O-])cc2)c(O)cc1OC	none
COc1ccccc1NC(=O)N(Cc1ccco1)Cc1cc2cc(C)cc(C)c2[nH]c1=O	KCNQ2 block -6
Cc1ccc(S(=O)(=O)N(C)CC(O)Cn2c3ccccc3c3ccccc32)cc1 (centres undefined)	none (no result: KCNQ2 pot)
Oc1ccc(-c2nc3ccccn3c2NCc2ccco2)cc1	KCNQ2 block -5.8
Nc1nc(Nc2ccccc2)nc2ccccc12	none
O=C(NCC(c1ccco1)N1CCc2ccccc2C1)c1ccccc1 (centres undefined)	none (no result: KCNQ2 pot)
CN(C)c1ncc(C2=C(Cl)C(=O)C(N3CCCC3)=C(Cl)C2=O)s1	KCNQ2 block -8.64
O=C(C1=C[C@@H](c2ccc(Br)cc2)C[C@@H](OCc2ccc(CO)cc2)O1)N1CCN(Cc2ccc3c(c2)OCO3)CC1	KCNQ2 block -6.3
Cc1nc2ccccc2c(=O)n1-c1cccc(NC(=O)c2cccs2)c1	none
Cc1ccc2oc(C(=O)N(C)Cc3ccc(C)o3)c(C)c2c1	KCNQ2 block -7.94
Cc1ccc(NC(=O)N2CCN(C)CC2)cc1NC(=O)N1CCN(C)CC1	none
Cc1c([N+](=O)[O-])c(C(=O)NC2CCCC2)nn1C	none
CCCCN(CCCC)C(=S)NC(=O)c1ccccc1Cl	KCNQ2 pot 19
Cc1ccc(CNC(=O)CCCn2nc(C)n3ccnc3c2=O)cc1	none
Cc1c(NC(=O)C(C)OC(=O)c2ccc(Br)o2)c(=O)n(-c2ccccc2)n1C (centres undefined)	none
COCc1nnc(NC(=O)c2ccccc2Oc2ccccc2)s1	KCNQ2 block -6.1
O=C(Nc1ccc2c(c1)CCC2)c1cccc(F)c1	KCNQ2 pot 7.3
COC(=O)c1cn(NC(=O)c2cc(OC)cc(OC)c2)c(=O)c2ccccc12	none
COc1ccc(CC(=O)NCCS(=O)(=O)N2CCN(c3ccccc3)CC2)cc1	none (no result: KCNQ2 pot)
COc1ccc(OC)c(C2=NOC(C(=O)NCc3ccco3)C2)c1 (centres undefined)	none
Fc1cccc(Cl)c1CSc1nnc(CNc2ccccc2)o1	none (no result: KCNQ2 pot)
O=[N+]([O-])c1ccc(N2CCN(C(=S)Nc3cccc(F)c3)CC2)cc1	none (no result: KCNQ2 pot)
CCCCCCCCOC(=O)c1c(CSC(=N)N)n(C)c2cc(Br)c(OC(C)=O)cc12	none
O=C(COc1cccc(Br)c1)N/N=C1\CCCc2ccccc21	none (no result: KCNQ2 pot)
Cc1ccc(C(=O)NC(=S)Nc2ccccc2N2CCOCC2)cc1C	KCNQ2 block -6.1
Cc1cccc(NC(=O)N2CCCC(CNC(=O)c3ccccc3Cl)C2)c1C (centres undefined)	KCNQ2 block -8.24
COc1ccc(Cl)cc1/C=N/NC(=O)c1c(-c2ccccc2)noc1C	KCNQ2 block -6.17
O=C(NCCCN1CCOCC1)C(=O)N/N=C/c1ccccc1O	none
CCn1nc(C)c(NC(=O)c2cc(Br)ccc2Cl)c1C	none
CCOC(=O)C1C(=O)C=C(c2cccs2)CC1c1ccccc1 (centres undefined)	none (no result: KCNQ2 pot)
CC1CCCCC1NC(=O)c1cc2c(=O)n3ccccc3nc2n1C (centres undefined)	none (no result: KCNQ2 pot)
CCN(CC)c1ccc(NC(=O)c2ccco2)c(C)c1	none
Cc1ccc(C(=O)CSc2nnc(-c3ccccc3N)n2C)cc1C	none
O=C(Nc1cccc(F)c1)c1ccc2c(c1)OCO2	none
Clc1ccc(-c2nnc(-c3ccccc3)c(N3CCSCC3)n2)cc1	KCNQ2 block -6
CC(C)COP(=O)(c1ccc(N(C)C)cc1)C(O)c1ccc(Br)cc1 (centres undefined)	none (no result: KCNQ2 pot)
CC1=CC(C)(C)N(C(=O)CCl)c2cc(C)ccc21	none (no result: KCNQ2 pot)
Cc1c(C(=O)NCCCN2CCOCC2)sc2nc(-c3ccccc3)cn12	none
COc1cccc(C(=O)N2c3cc(C)ccc3OCC2C(C)(C)C)c1 (centres undefined)	none (no result: KCNQ2 pot)
O=C(CN(c1ccc(F)cc1)S(=O)(=O)c1ccc2c(c1)OCCO2)Nc1ccc2c(c1)OCO2	none
Cc1ccc(-c2nc(CSCC(=O)N3CCN(c4ccccn4)CC3)c(C)o2)cc1	none (no result: KCNQ2 pot)
Nc1c2c(nc3ccc(Br)cc13)N(C1CCCCC1)CC2	KCNQ2 block -5.8
OC(CNCc1ccncc1)c1ccccc1 (centres undefined)	none (no result: KCNQ2 pot)
O=C1NC2(Nc3ccccc31)C(=O)Nc1ccccc12 (centres undefined)	none
CN1C(=O)/C(=C2\SC(=S)N(NC(=O)c3cccnc3)C2=O)c2ccccc21	none (no result: KCNQ2 pot)
O=C(C1=C[C@@H](c2ccccc2)C[C@@H](OCc2ccc(CO)cc2)O1)N1CCN(Cc2ccc3c(c2)OCO3)CC1	KCNQ2 block -5.8
COc1ccc(NC(=O)C2CCCN2C(=O)OC(C)(C)C)cc1 (centres undefined)	none
COc1ccc(NC(=O)c2cc(C)nc3ccccc23)c(OC)c1	none (no result: KCNQ2 pot)
O=C(CSC1=NS(=O)(=O)c2ccccc21)Nc1ccccc1	KCNQ2 block -6.36
CN(Cc1cccc(C(F)(F)F)c1)C(=O)C1CCC(=O)N(CC2CCCCC2)C1 (centres undefined)	none (no result: KCNQ2 pot)
Nc1nc(C2C(=O)CCCC2=O)cs1	none
Cc1cc(C(=O)CSc2nc3ccccc3n2CCC#N)c(C)n1Cc1cccs1	none (no result: KCNQ2 pot)
Cc1cc(C)cc(C(=O)NCC(=O)N2CCN(C(c3ccccc3)c3ccccc3)CC2)c1	none (no result: KCNQ2 pot)
CCOc1ccccc1N(C(=O)c1ccccc1Cl)C1=NC(C)(C)CS1	none (no result: KCNQ2 pot)
CC(SC1=Nc2ccccc2C2CC=NN12)C(=O)NC1(C#N)CCCCC1 (centres undefined)	KCNQ2 block -8.7
CC(C)(c1ccccc1)c1ccc(OCCn2cnc3ccccc3c2=O)cc1	KCNQ2 block -7.4
CCc1cc(C(=O)OC)c(NC(=O)C2CC(=O)NN2Cc2ccccc2)s1 (centres undefined)	KCNQ2 block -5.9
Cc1nn(-c2ccc(F)cc2)c(C)c1NS(=O)(=O)c1ccc2ccccc2c1	none (no result: KCNQ2 pot)
Cc1ccc2oc(C(=O)N(C)Cc3ccon3)c(C)c2c1	none
CCOc1ccc(-c2nc(C#N)c(NCc3ccc4c(c3)OCO4)o2)cc1	none (no result: KCNQ2 pot)
O=C(Nc1ccccc1C(=O)Nc1ccccc1C(=O)O)c1ccccc1	KCNQ2 block -5.9
C=CCn1c(SCC(=O)Nc2ccc3c(c2)OCCO3)nnc1-c1ccco1	none (no result: KCNQ2 pot)
Cc1cccc(NC(=O)c2sc3nc(-c4ccc(F)cc4)cn3c2C)n1	none
CCN(CC)CCNC(=O)c1ccc(N2CCCCC2)c(NS(=O)(=O)c2ccc(C)cc2)c1	none
Cc1ccc(S(=O)(=O)N2CCC(=O)N(C(COCc3ccc(C(F)(F)F)cc3)Cc3ccccc3)CC2)cc1 (centres undefined)	KCNQ2 block -6.07
